ChEMBL document CHEMBL3988442, “University of Dundee, Small-Polar-MMV Screening Library” (2021)
Among all 48,000 compounds or so, about 13,000 (27%) showed an effect of 50% or more. The list shows a part of the results.

Each compound was assayed on Wolbachia pipientis (assay: Anti-Wolbachia Cell-Based Screen). Details: 5 µM.
Type: functional
Parameters: scale not given: in the data most compounds retested in dose-response had high values

First: O=C1CC(N(C(=O)CCc2c[nH]c3ccccc23)C2CC2)C(=O)N1 (configuration not stated)
Second: O=C1CC(N(C(=O)CCc2cc(F)ccc2F)C2CC2)C(=O)N1 (configuration not stated)
The “Percent Effect” value of the first is lower: 78.13% for the first, 101% for the second.

First: O=C1CC(N(C(=O)Cc2csc(-c3ccccc3)n2)C2CC2)C(=O)N1 (configuration not stated)
Second: O=C1CC(N(C(=O)c2ccccc2Br)C2CC2)C(=O)N1 (configuration not stated)
The “Percent Effect” value of the first is higher: 1.029% for the first, -20.12% for the second.

Compared with O=C1CC(N(C(=O)c2ccc(-n3cccc3)cc2)C2CC2)C(=O)N1 (configuration not stated), COc1ccc(C(=O)N(C2CC2)C2CC(=O)NC2=O)cc1 (configuration not stated) is lower in “Percent Effect” value: -5.765% for the first, -6.531% for the second.

Compared with COc1cc(C(=O)N(C2CC2)C2CC(=O)NC2=O)ccc1C (configuration not stated), O=C1CC(N(C(=O)c2ccc3c(c2)CCC3)C2CC2)C(=O)N1 (configuration not stated) is lower in “Percent Effect” value: -10.25% for the first, -12.36% for the second.

Going from O=C1CC(N(C(=O)COc2ccc(F)cc2F)C2CC2)C(=O)N1 (configuration not stated) to CN(Cc1ccc(F)cc1)C(=O)CN1CCCCC1Cn1cncn1 (configuration not stated), the “Percent Effect” value falls from 87.23% to -13.17%.

First: CC(C)COc1cncc(NCCc2nnc3ccccn23)n1
Second: Cn1c(CCNc2nccnc2C#N)nc2ccc(F)cc21
The “Percent Effect” value of the first is higher: 6.284% for the first, -0.9847% for the second.

First: CCCn1ccnc1-c1nccn1CCC(N)=O
Second: CCCn1ccnc1-c1nccn1CCN(C)C
The “Percent Effect” value of the first is lower: -22.61% for the first, -8.104% for the second.

Going from CCCSc1ncc(-c2nccn2CCO)cn1 to COCCCn1ccnc1-c1cnc(OC)nc1, the “Percent Effect” value rises from -55.57% to -18.72%.

First: COc1ncc(-c2nccn2CCN(C)C)cn1
Second: COCc1ncc(-c2nccn2CCN(C)C)cn1
The “Percent Effect” value of the first is lower: -13.85% for the first, 3.066% for the second.

Going from CCCn1ccnc1-c1nccn1CCn1cnnc1 to COCc1ncc(-c2nccn2CCn2cnnc2)cn1, the “Percent Effect” value rises from 87.43% to 95.42%.

Going from COCc1ncc(-c2nccn2CCS(C)(=O)=O)cn1 to Cc1cnc(N2CCOC3(COCCN(c4nccs4)C3)C2)nc1 (configuration not stated), the “Percent Effect” value falls from 120.2% to 7.245%.

First: CN(C)Cc1nnc(C2CCN(c3ncccc3Cl)CC2)n1C1CC1
Second: Cc1ccc(N2CC3(CCN(c4nccs4)C3)C2)nn1
The “Percent Effect” value of the first is lower: -16.88% for the first, -7.178% for the second.

Compared with O=C(NC1CCCC1)O[C@H]1COCCN(c2nc3ccccc3o2)C1, c1ccc2sc(N3CCCC4(CCOC4)C3)nc2c1 (configuration not stated) is lower in “Percent Effect” value: -4.12% for the first, -24.88% for the second.

First: CN(Cc1nccs1)c1nccc(N2CCN[C@H]3CS(=O)(=O)C[C@H]32)n1
Second: c1ccc(N2CCOCC3(CCCN(c4nccs4)C3)C2)nc1 (configuration not stated)
The “Percent Effect” value of the first is lower: -5.478% for the first, 105.2% for the second.

First: CNC(=O)C1CCCN(C(=O)OC)C1 (configuration not stated)
Second: O=C(Nc1ccccc1)C1CCCN(C(=O)Cn2cncn2)C1 (configuration not stated)
The “Percent Effect” value of the first is lower: -23.89% for the first, 9.271% for the second.

First: Cc1ccc(N2CCCC3(COCCN(c4ncccn4)C3)C2)nn1.O=C(O)C(F)(F)F (configuration not stated)
Second: Cc1ccc(N2CCCC3(COCCN(c4ccccn4)C3)C2)nn1.O=C(O)C(F)(F)F (configuration not stated)
The “Percent Effect” value of the first is lower: 82.98% for the first, 88.94% for the second.

Compared with OC1(CN2CCCC2)COCCN(c2nnc(-c3ccccc3)s2)C1 (configuration not stated), c1ccc(-c2nnc(N3CCCC4(CCOC4)C3)s2)cc1 (configuration not stated) is higher in “Percent Effect” value: -13.1% for the first, 56.2% for the second.

First: CCOCC(=O)N1CCOCC2(CCN(c3ncccn3)C2)C1.O=C(O)C(F)(F)F (configuration not stated)
Second: Cc1ccoc1C(=O)N1CCOCC2(CCN(c3ncccn3)C2)C1.O=C(O)C(F)(F)F (configuration not stated)
The “Percent Effect” value of the first is higher: 115.1% for the first, 0.2458% for the second.

First: Cc1ccc(N2CCC3(CC2)COCCN(c2nccs2)C3)nn1.O=C(O)C(F)(F)F.O=C(O)C(F)(F)F
Second: Cc1ccc(N2CCCC3(COCCN(c4nccs4)C3)C2)nn1.O=C(O)C(F)(F)F.O=C(O)C(F)(F)F (configuration not stated)
The “Percent Effect” value of the first is higher: 108.8% for the first, -0.6863% for the second.

First: O=C(O)C(F)(F)F.O=C(O)C(F)(F)F.c1cnc(N2CCOCC3(CCCN(CC4CCOCC4)C3)C2)nc1 (configuration not stated)
Second: Cc1cc(C(=O)N2CCCC3(COCCN(c4ncccn4)C3)C2)[nH]n1.O=C(O)C(F)(F)F.O=C(O)C(F)(F)F (configuration not stated)
The “Percent Effect” value of the first is higher: -3.791% for the first, -11.88% for the second.

Compared with CCOCC(=O)N1CC[C@H]2OCC[C@@]2(COc2ncccc2F)C1.O=C(O)C(F)(F)F, CCCS(=O)(=O)N1CCOCC2(CCN(c3ccccn3)C2)C1.O=C(O)C(F)(F)F (configuration not stated) is lower in “Percent Effect” value: -3.289% for the first, -9.194% for the second.

Going from CCc1ncc2c(n1)CN(CC(=O)NC1CCCCNC1=O)CC2 (configuration not stated) to O=C1NCC2(CCCN(C(=O)Nc3ccc4occc4c3)CC2)O1 (configuration not stated), the “Percent Effect” value falls from -10.76% to -22.41%.

Going from N#CCCCOc1cccc(CN2CCCC2c2ccc[nH]2)c1 (configuration not stated) to O=C(NCCc1ccccc1)C1CCN(C(=O)Cn2cncn2)C1 (configuration not stated), the “Percent Effect” value rises from -9.513% to 175.5%.

Going from NCC1Cc2cc(-c3cnccn3)cc(Cl)c2O1 (configuration not stated) to CCCNC(=O)C1CCCN(Cc2ccc(-n3cncn3)c(C)c2)C1 (configuration not stated), the “Percent Effect” value rises from 3.613% to 5.039%.

Compared with O=C(O)C(F)(F)F.c1ccc(N2CCCC3(COCCN(c4nccs4)C3)C2)nc1 (configuration not stated), O=C(NCCc1ccccc1)C1CCC(Cn2cnnn2)CC1 (configuration not stated) is higher in “Percent Effect” value: -9.014% for the first, 3.007% for the second.

First: Cc1cc(SC(C)(C)C)ccc1NC(C)C(=O)NC(N)=O (configuration not stated)
Second: O=C(NCCc1ccc(F)cc1)C1CN(C(=O)Cn2cncn2)C1
The “Percent Effect” value of the first is lower: 0.5682% for the first, 163.3% for the second.
